In the library only some 21% were active in any assay of this set; here they are far more common.
Pf growth 96h – Primary qHTS for delayed death inhibitors of the malarial parasite plastid, 96 hour incubation; AID 504834, 2011; P. falciparum luciferase reporter growth, 96 h; Potency, µM (top dose mostly 28.7 µM), most hits filed as inhibitors; 6.9% of 320,000 active
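Cell-based qHTS: luciferase-tagged P. falciparum in erythrocytes (2% hematocrit, 0.05% parasitemia final) incubated with compounds for 96 hours, 37 C, 5% CO2; luciferase detection reagent then added and luminescence measured.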
CHX counter – Cycloheximide Counterscreen for Small Molecule Inhibitors of Shiga Toxin | cell reporter, cycloheximide protein synthesis inhibition counterscreen | max response, % | 12% of 300,000 active; in the data active means max response mostly above about 13%, no sharp cut-off; inactive means mostly below about 14%; further: read at 38.3 µM for the half of the compounds with a filed dose
Sm TGR block – qHTS Assay for the Inhibitors of Schistosoma Mansoni Peroxiredoxins; 3% of 360,000 active; Schistosoma mansoni thioredoxin glutathione reductase (TGR), Q962Y6; purified TGR, DTNB reduction, TNB absorbance 405 nm; Potency, µM (series often up to 114 µM), usual class: inhibitors; further: nearly all actives have a fitted effect of over 60% in size
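Kinetic colorimetric format: TGR-catalysed, NADPH-driven DTNB reduction monitored via TNB absorbance. Enzyme dispensed at 20 nM; compound exposure 15 min at room temperature before reaction start.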
NS1 inh – qHTS Assay for Inhibitors of Influenza NS1 Protein Function. 0.4% of 270,000 active. Potency, µM (top dose mostly 46.1 µM); calls by dose curve; further: actives are rising curves; nearly all actives have a fitted effect of over 50% in size
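A cell-based growth assay was used: compounds that relieve NS1-induced slow growth of budding yeast raise OD600. Assay medium was yeast nitrogen base with ammonium sulphate and -URA supplement, pH 6.0, with 2% galactose.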
Shiga inhibitor – A qHTS for Small Molecule Inhibitors of Shiga Toxin; 9.2% of 290,000 active; AID 2315, 2010; inhibition, % at 38.7 µM; Vero cells, Shiga toxin protein synthesis inhibition reporter; in the data active means inhibition mostly above about 28%, no sharp cut-off; inactive means mostly below about 43%
Pf growth 48h – Primary qHTS for delayed death inhibitors of the malarial parasite plastid, 48 hour incubation; P. falciparum luciferase growth in erythrocytes, 48 h; Potency, µM (doses to about 28.7 µM), actives largely listed as inhibitors; 5.9% of 310,000 active
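Luciferase-expressing parasites in RBCs, 2% Hct / 0.1% parasitemia final; RPMI 1640 + 0.5% Albumax; 37 C, 5% CO2, one generation; luminescence read-out, lower signal = inhibition.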
Numbers stand for hits; i = inactive; ? = inconclusive; nt = no result shown; [ ] = dose if it differs, or a comment. Unless noted, the call rests on the fitted dose curve; in most records, active means well fitted curve in the direction sought with a large enough effect; inconclusive means small, poorly fitted or top-dose-only effect, or another doubt; inactive means no such curve, though single readings can be large; an effect the other way counts as inactive or inconclusive.

SMILES | Pf growth 96h | CHX counter | Sm TGR block | NS1 inh | Shiga inhibitor | Pf growth 48h
Cc1nc(P(=O)(c2ccccc2)c2ccccc2)c(N2CCOCC2)o1 | i | i | i | i | i | ?
CCOC(=O)c1ccc(Nc2nc(=O)c3cccnc3s2)cc1 | i | 22 | i | i | i | i
COc1ccc(-n2cnc3cc(C(=O)NCC4CCCO4)ccc32)cc1 (centres undefined) | i | i | i | i | i | i
CN1CCN(C(=O)Nc2cccc(Cl)c2)c2cccnc21 | nt | nt | i | nt | nt | nt
CCOC(=O)C1Oc2ccccc2C(c2ccc(OC)cc2)=C1C(=O)OC (centres undefined) | nt | i | nt | nt | i | nt
Cc1cc(C)c(C(=O)/C=C/c2ccco2)c(=O)[nH]1 | i | i | ? | i | i | i
COc1ccc(-c2c(C)oc3c(CN4CCCC(C)C4)c(O)ccc3c2=O)cc1OC (centres undefined) | ? | i | i | i | i | ?
CCOC(=O)C1(Cc2ccccc2C)CCCN(C(=O)c2ccc3nccnc3c2)C1 (centres undefined) | i | i | i | i | i | 13µM
COCCNC(=O)c1cc2c(=O)[nH]c3ccccc3c2s1 | 1.2µM | i | i | i | i | ?
O=C(c1cccc(NC2=NC3CS(=O)(=O)CC3S2)c1)N1CCN(c2ncccn2)CC1 (centres undefined) | ? | i | i | i | i | i
Cc1cn([C@H]2C[C@H](N=[N+]=[N-])[C@H](CO)O2)c(=O)[nH]c1=O | i | nt | nt | i | nt | i
Cc1cc(O)cc2c1C(=O)/C(=C/c1ccco1)O2 | i | 51 | 32µM | i | 66 | i
COc1cccc2c1C(=O)c1c(O)c3c(c(O)c1C2=O)C[C@@](O)(C(=O)CO)C[C@H]3O[C@H]1C[C@@H](N)[C@H](O)[C@@H](C)O1.[W] | nt | nt | nt | i | nt | nt
COc1ccccc1OC(C)C(=O)N1CCc2ccccc21 (centres undefined) | i | nt | i | nt | nt | 10µM
O=S1(=O)OC(c2ccc(O)cc2)(c2ccc(O)cc2)c2ccccc21 | i | nt | nt | i | nt | i
O=C1Nc2ccccc2C1=Nc1cccc([N+](=O)[O-])c1 | i | i | i | i | 27 | i
COC(=O)c1sc(-c2ccccc2)cc1NC(=O)c1cccc(Cl)c1 | nt | nt | i | nt | nt | nt
Cc1cc(C)cc(OCc2nnc(N)s2)c1 | i | i | i | i | i | i
CC(C)CCn1c(=O)c2ccccc2n2c(CCC(=O)NCC3CCCO3)nnc12 (centres undefined) | ? | i | i | i | i | ?
CCOc1ccc(-c2nc(-c3ccncc3)no2)cc1OCC | nt | 17 | i | i | 40 | i
O=C(Nc1ccc2cccnc2c1)c1ccc(Br)cc1 | i | 24.0 | i | i | nt | i
COc1cccc2c(=O)c(C/C=C(/C)Cl)c(C)[nH]c12 | nt | i | i | i | i | 0.738µM
CC(C)NC(=O)N1CCCN(c2nc3ccc(Cl)cc3s2)CC1 | i | 32 | i | i | i | i
CC(C)CCn1c(/C=C/c2ccccc2)nc2ccccc21 | nt | nt | i | nt | nt | nt
O=c1oc2c(CN3CCCCCC3)c(O)ccc2cc1-c1nc2ccccc2[nH]1 | i | i | i | i | i | 2.3µM
SMILES | Pf growth 96h | CHX counter | Sm TGR block | NS1 inh | Shiga inhibitor | Pf growth 48h
CN(C)c1cccc(C(=O)NNC(=S)NC2CC3CCC2C3)c1 (centres undefined) | i | 32 | i | nt | 56 | i
Cc1noc(C)c1C(=O)OCC(=O)c1c[nH]c2ccccc12 | ? | i | i | i | i | 9.3µM
CC(C)(C)c1csc(CS(=O)(=O)c2ccccn2)n1 | i | 24 | i | i | 88 | i
CCCCN(CC)c1nc(N)c2c(N)nc(OCC)cc2c1C#N | 13µM | i | i | i | i | nt
O=P(OC1CCCCC1)(OC1CCCCC1)C(O)c1ccc(Cl)cc1Cl (centres undefined) | nt | i | i | ? | i | 1.9µM
CCC1CCc2c(sc(NC(=O)C3c4ccccc4Oc4ccccc43)c2C(N)=O)C1 (centres undefined) | i | i | i | i | i | i
C=C1CN(Cc2ccccc2)S(=O)(=O)c2ccccc21 | i | i | 17.8µM | i | i | ?
NC(=O)c1ccc(-n2c(CCC(=O)O)ccc2-c2cccs2)cc1 | ? | i | 2µM | nt | i | i
Cc1oc2c(CN3CCCC3)c(O)ccc2c(=O)c1Oc1ccccc1Br | i | i | i | i | i | 1.7µM
Cc1ccc(Nc2nc(N)nc(CN3CCN(C)CC3)n2)cc1 | nt | 32 | i | i | i | i
O=C(COC(=O)CCc1c[nH]c2ccccc12)NC1CCS(=O)(=O)C1 (centres undefined) | i | i | i | i | i | i
CCCn1c2ccccc2c2cnn(CC(=O)NCCCN3CCN(c4ccccc4)CC3)c(=O)c21 | 0.329µM | i | i | i | i | i
CCOc1ccc(NC(=O)Nc2cccs2)cc1 | ? | 47 | i | i | 61 | nt
COc1ccc(Cn2c(=S)[nH]c3cc(C(=O)NCc4cccnc4)ccc3c2=O)cc1 | i | i | i | nt | i | i
O=C(COc1ccccc1)Nc1ccc2c(c1)Cc1cc(NC(=O)COc3ccccc3)ccc1-2 | ? | i | i | i | i | i
Nc1ccc2nc(-c3cccs3)[nH]c2c1 | i | 20 | i | i | 52 | i
CC(Oc1ccc(Br)cc1)c1nc2c3ccccc3nc(=S)n2[nH]1 (centres undefined) | ? | i | i | nt | i | 1.47µM
COCC(C)NC(=O)C(C)Oc1ccccc1 (centres undefined) | i | i | i | i | i | i
CC(=O)Nc1ccc2nc(CN3CCN(Cc4ccc(F)cc4)C(CCO)C3)ccc2c1 (centres undefined) | ? | i | 25µM | i | i | ?
CC(OC(=O)C1=COCCO1)C(=O)Nc1ccc(Cl)cn1 (centres undefined) | i | nt | i | nt | nt | ?
S=c1nc(-c2ccccc2)[nH]n1-c1ccccc1 | ? | i | i | i | i | i
O=C(/C=C/c1cccs1)Nc1nncs1 | i | 33.5 | i | i | 53.6 | i
CC(C)c1ccc(NC2CCCN(C(=O)c3ccoc3)C2)cc1 (centres undefined) | i | i | i | i | 32 | i
CNC(=O)Oc1ccc2c(c1)[C@]1(C)CCN(C)[C@@H]1N2C | 3.7µM | i | i | i | i | 8.3µM
O=c1[nH]c(=S)c2[nH]c(=O)n(-c3ccccc3)c2[nH]1 | nt | nt | nt | i | nt | nt
SMILES | Pf growth 96h | CHX counter | Sm TGR block | NS1 inh | Shiga inhibitor | Pf growth 48h
CC(C)(C)C(=O)CSc1nc2ncc(Br)cc2[nH]1 | i | 35.6 | i | i | i | ?
CC1CCN(CCCNC(=O)c2ccc3c(=O)n(Cc4ccc(Cl)cc4)c(=S)[nH]c3c2)CC1 | i[5.75 µM] | i | i | nt | i | 13.1µM
Cc1c(C(=O)Nc2nonc2-c2ccc(F)cc2)oc2ccc(F)cc12 | i | i | i | i | i | ?
C[C@]12CC[C@H]3c4ccc(O)cc4CC[C@@H]3[C@H]1CC[C@@H]2OC(=O)CCc1ccccc1 | nt | nt | nt | i | nt | nt
CCOC(=O)c1c(C)[nH]c(C)c1S(=O)(=O)NCC(=O)Nc1cccc(C(F)(F)F)c1 | nt | nt | i | nt | nt | nt
Cc1ccc(-n2c3c(cc(C(=O)NC4CCSC4=O)c2=O)C(=O)CCC3)cc1 (centres undefined) | i | i | 79µM | i | i | i
N=c1n(CCCOc2ccc(Br)cc2)c2ccccc2n1CC(N)=O | 9.3µM | i | i | i | i | 13µM
CC(=O)Nc1ccc(Oc2ccccc2)cc1 | ? | i | i | i | i | ?
Cc1nn(C)c(C)c1CCC(=O)N1CCCC(Nc2ccc(C(C)C)cc2)C1 (centres undefined) | i | i | i | i | i | i
COc1ccc(N2Cc3ccccc3C2=NC(=O)c2cccc([N+](=O)[O-])c2)cc1 | i | i | i | i | i | i
COCc1cc(C)nc2sc(C(=O)Nc3ccc(C(C)=O)cc3)c(N)c12 | nt | nt | i | nt | nt | nt
COc1ccc(-c2ccc([C@H]3[C@H]4C=CC[C@@H](C)[C@@H]4C(=O)N3Cc3ccccc3)c(F)c2)cc1 | ? | i | i | ? | i | 12µM
